# Unmarked numbers belong to inactive results. Inconclusive results are not listed. The source made the active and inactive calls. Unless noted, calls come from the whole dose curve; as a rule, active = well fitted curve in the direction sought with a large enough effect; inconclusive = small, poorly fitted or top-dose-only effect, or another doubt; inactive = no such curve, though single readings can be large; an effect the other way counts as inactive or inconclusive.
# Assays:
# [1] = biological target: Lysosomal acid glucosylceramidase (Homo sapiens) (UniProt P04062); assay: Glucocerebrosidase-p2 (AID 348; in the data active = potency below about 10 µM; note: potency is the fitted concentration of half-maximal effect); conditions: purified GBA, blue fluorogenic substrate, 40 min
# Outline: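 Compounds titrated from 0.6 nM upwards against 0.2 nM enzyme in pH 5.9 citric acid/KH2PO4, taurocholate, tween-20; blue fluorogenic substrate 80 uM, 40 min room temperature, stopped and read Ex 365/Em 440 for AC50.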
# [2] = AP1 Signaling Pathway (AID 357; active = well fitted curve in either direction with a large enough effect, not every such curve was filed as active;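 note: ME-180 reporter cells stimulated with EGF at its EC50 level; % is set by controls: 0 for no effect and ±100 for the full control effect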); conditions: ME-180 AP-1-bla reporter, EGF-induced, beta-lactamase ratio, 5 h; at 7.69 µM (top of the series) unless noted
# Outline: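 A ratiometric CCF4 readout (405 nm excitation; 460 and 530 nm emission) quantified AP-1-driven beta-lactamase in ME-180 cells after 5 h with compound and EC50 EGF; AC50 values were derived for activators and inhibitors.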
# [3] = biological target: Cytochrome P450 1A2 (Homo sapiens) (UniProt P05177); assay: p450-cyp1a2 (AID 410; calls by dose curve; note: potency is the fitted concentration of half-maximal effect); conditions: recombinant CYP1A2, luciferin-ME demethylation, luminescence; series mostly up to 57 µM
# Outline: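 Inhibition was calculated relative to 57 uM furafylline (full inhibition). The reaction used human CYP1A2 at 20nM with Luciferin-ME at its Km, 100uM, driven by an NADPH-regenerating system for 60 min at room temperature.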
# [4] = NFAT Signaling Pathway (AID 444; active = well fitted curve in either direction with a large enough effect, not every such curve was filed as active;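 note: carbachol stimulus at about its EC50 of 1 µM final; % is set by controls: 0 for no effect and ±100 for the full control effect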); conditions: Jurkat NFAT-bla M1, carbachol, beta-lactamase ratio, 5 h; at 7.69 µM (top of the series) unless noted
# Outline: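 Jurkat cells carrying an NFAT-driven β-lactamase reporter and co-transfected muscarinic M1 receptor were treated with compound plus carbachol (1 uM final, an EC50 level) for 5 h at 37 °C. CCF4 loading followed for 1 h at RT; 460/530 nm ratio gave %activity.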
# [5] = Stat Signaling Pathway (AID 446; active = well fitted curve in either direction with a large enough effect, not every such curve was filed as active;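 note: ME-180 cervical cancer cells given 40 pM IL-6 alongside compound; SIE-controlled beta-lactamase reporter measured as 460/530 nm FRET emission ratio; % is set by controls: 0 for no effect and ±100 for the full control effect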); conditions: ME-180 SIE beta-lactamase reporter, IL-6 stimulated, 5 h; at 7.69 µM (top of the series) unless noted
# Outline: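 ME-180 SIE-bla cells; overnight plating; cpd + IL-6 40 pM, 5 h, 37 C; LiveBLAzer 2.5 h RT; 460/530 nm emission ratio. Normalized to 300 pM IL-6 and 125 nM JAK inhibitor controls.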
# [6] = biological target: Glucocorticoid receptor (Homo sapiens) (UniProt P04150); assay: GR-GFP Redistribution (AID 450;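 active = compounds whose dose series gives a full or clear partial fitted curve of increased nuclear translocation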; note: potency is the fitted concentration of half-maximal effect); conditions: U2OS GR-GFP nuclear translocation, laser cytometry, 2 h
# [7] = biological target: Glucocorticoid receptor (Homo sapiens) (UniProt P04150); assay: GR-EFC Redistribution (AID 451; calls by dose curve; note: potency is the fitted concentration of half-maximal effect); conditions: CHO-K1 GR-EFC translocation, beta-gal luminescence, 2 h
# Outline: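 CHO-K1 cells stably expressing nuclear-localized β-gal enzyme acceptor and GR fused C-terminally to the enzyme donor fragment; ligand-driven nuclear translocation restores β-gal by complementation. Compounds titrated up to 46 uM final, 2 h at 37 °C; luminescence read.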
# [8] = biological target: Mitogen-activated protein kinase 10 (Mus musculus) (UniProt Q61831); assay: JNK3 AlphaScreen Assay (AID 530; active = well fitted curve in either direction with a large enough effect, not every such curve was filed as active;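 note: kinase came from lysate of stimulated human HepG2 cells; signal reports phosphorylation of biotinylated GST-cJun 1-79 at Ser73 with 10 µM ATP; % is set by controls: 0 for no effect and ±100 for the full control effect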); conditions: JNK3 lysate, c-Jun phosphorylation; series mostly up to 57.1 µM
# Outline: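 JNK3 came from HepG2 lysates pre-activated with IL-1beta and TNF-alpha and phosphorylated biotinylated GST-cJun (1-79) at 10 uM ATP, pH 7.6, room temperature. Compounds were titrated. AlphaScreen signal used anti-phospho-cJun (Ser73) antibody.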
# [9] = biological target: 3',5'-cyclic-AMP phosphodiesterase 4B (Homo sapiens) (UniProt Q07343); assay: qHTS Assay for Inhibitors of PDE-IV (AID 607; active = well fitted activation curve with a large enough effect in the main read-out, with a control signal flat, not every such curve was filed as active; note: % of control where 0% means no effect); conditions: HEK293 ACTOne CNG channel cells, membrane potential fluorescence; series mostly up to 22.9 µM
# Outline: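 ACTOne HEK293 cells carry a modified cAMP-gated CNG channel and express endogenous PDE4; plated 1000 cells/well, compounds up to 22.9 uM final. Membrane-potential dye fluorescence (ex 535/em 590) was read; parental cells received 10 uM forskolin + 100 uM RO 20-1724.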
# [10] = biological target: Cytochrome P450 3A4 (Homo sapiens) (UniProt P08684); assay: qHTS Assay for Activators of Cytochrome P450 3A4 (AID 885); conditions: recombinant CYP3A4, Luciferin-PPXE luminescence, 60 min; series mostly up to 57.1 µM; note: nearly all actives have a fitted effect of over 65% in size
# Outline: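 20nM CYP3A4 + 25uM Luciferin-PPXE (=KM), 200mM KPO4; cpd 10 min RT; NADPH regen, 60 min RT; stop w/ detection buffer, 20 min; luminescence. Normalized to 57 uM ketoconazole.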
# [11] = biological target: Dual specificity protein kinase CLK4 (Homo sapiens) (UniProt Q9HAZ1); assay: qHTS Assay for Inhibitors of CDC-like Kinase 4 (ADP-FP Assay) (AID 1795); conditions: Transcreener ADP fluorescence polarization; series mostly up to 50 µM;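 note: recombinant human CLK4 phosphorylating RS repeat peptide at 1 µM ATP; % is set by controls: 0 for no effect and ±100 for the full control effect; nearly all actives have a fitted effect of over 60% in size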
# Outline: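 Clk4 6.25 nM; RS peptide 100 uM; ATP 1 uM; 25 mM Tris pH 7.5, 10 mM MgCl2; 1 h reaction. ADP detected via antibody/orange tracer FP displacement; TG003 positive control.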
# [12] = biological target: Ubiquitin carboxyl-terminal hydrolase 1 (Homo sapiens) (UniProt O94782); assay: Inhibitors of USP1/UAF1: Pilot qHTS (AID 504865); conditions: purified USP1/UAF1, Ub-rhodamine cleavage fluorescence; series mostly up to 54.9 µM;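 note: rhodamine fluorescence freed from ubiquitin-rhodamine substrate followed over time; top concentration of the series differs between compounds; % is set by controls: 0 for no effect and ±100 for the full control effect; nearly all actives have a fitted effect of over 35% in size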
# Outline: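 In 50mM HEPES pH 7.8 containing 0.5mM EDTA, 1mM TCEP, 0.1 mg/ml BSA and 0.01% Tween-20, 1nM USP1/UAF1 is exposed to compound for 15 min, then Ub-Rho (150nM final) is added and fluorescence is read over time.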
# [13] = Primary qHTS for small molecule stabilizers of the endoplasmic reticulum resident proteome: Secreted ER Calcium Modulated Protein (SERCaMP) assay (AID 1508630); conditions: SH-SY5Y GLuc-SERCaMP (Gaussia luciferase released on ER calcium loss) secretion, thapsigargin, luminescence; series mostly up to 38.4 µM; note: % is set by controls: 0 for no effect and ±100 for the full control effect
# Outline: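 GLuc-SERCaMP-expressing SH-SY5Y cells, pretreated 16 h with compound, are challenged with thapsigargin to empty ER calcium stores; after 4 h, coelenterazine is added directly to the medium and luminescence is imaged.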
# [14] = biological target: Cytochrome P450 2D6 (Homo sapiens) (UniProt P10635); assay: qHTS Assay for Inhibitors and Substrates of Cytochrome P450 2D6 (AID 891); conditions: recombinant CYP2D6, luciferin-ME EGE luminescence; series mostly up to 57.1 µM; note: potency is the fitted concentration of half-maximal effect; nearly all actives have a fitted effect of over 60% in size
# Outline: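 Human CYP2D6 (5 nM) with 30 uM Luciferin-ME EGE (at Km) in 100 mM KPO4, compound preincubated 10 min, then NADPH regeneration system for 60 min at room temperature. Luciferin read by luminescence; normalized to 1.43 uM quinidine.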
# [15] = biological target: Cytochrome P450 2C19 (Homo sapiens) (UniProt P33261); assay: qHTS Assay for Inhibitors and Substrates of Cytochrome P450 2C19 (AID 899); conditions: recombinant CYP2C19, luciferin-H EGE luminescence; series mostly up to 57.1 µM; note: potency is the fitted concentration of half-maximal effect; nearly all actives have a fitted effect of over 60% in size
# Outline: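 NADPH-dependent conversion of Luciferin-H EGE (10uM, at KM) by 5nM enzyme in 50mM KPO4, 60 min at 37C following 10 min compound preincubation. Stopped with luciferin detection buffer; luminescence read after 20 min.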
# [16] = biological target: Dual specificity protein kinase CLK4 (Homo sapiens) (UniProt Q9HAZ1); assay: qHTS Assay for Inhibitors of CDC-like Kinase 4 (ADP-Glo Assay) (AID 1771); conditions: recombinant CLK4, ADP-Glo luminescence; series mostly up to 80 µM; note: % is set by controls: 0 for no effect and ±100 for the full control effect; nearly all actives have a fitted effect of over 70% in size
# Outline: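 Kinase reaction: Clk4 at 25 nM, RS repeat peptide substrate at 100 uM, ATP at 1 uM, 1 hr, room temperature. Product ADP detected as luciferase signal via ADP-Glo.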
# [17] = biological target: Cytochrome P450 2C9 (Homo sapiens) (UniProt P11712); assay: qHTS Assay for Inhibitors and Substrates of Cytochrome P450 2C9 (AID 883); conditions: recombinant CYP2C9, luciferin-H luminescence, 60 min; series mostly up to 57.1 µM; note: % is set by controls: 0 for no effect and ±100 for the full control effect; nearly all actives have a fitted effect of over 60% in size
# Outline: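 A luminogenic readout tracked human CYP2C9 (10nM) converting deoxyluciferin (100uM, at KM) in 25mM KPO4 during 60 min at 37C with regenerated NADPH. Values normalized to 57uM sulphaphenazole as complete inhibition.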
# [18] = qHTS Assay for Identification of Small Molecule Agonists for Hypoxia Response Element Signaling Pathway (AID 914; active = well fitted activation curve with a large enough effect in the signal ratio, with a control signal flat, not every such curve was filed as active; the % refers to the signal ratio; note: % of control where 0% means no effect); conditions: ME-180 (cervical carcinoma) HRE-bla reporter, beta-lactamase ratio, CoCl2, 17 h; activation: hits give high values
# Outline: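 A beta-lactamase reporter under hypoxia response element control in ME-180 cells served as the system. Compound titrations plus EC50 CoCl2 ran 17 h at 37 degrees Celsius; AC50 values were fitted from %Activity.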
# [19] = biological target: Cytochrome P450 3A4 (Homo sapiens) (UniProt P08684); assay: qHTS Assay for Inhibitors and Substrates of Cytochrome P450 3A4 (AID 884); conditions: recombinant CYP3A4, Luciferin-PPXE luminescence; series mostly up to 57.1 µM; note: potency is the fitted concentration of half-maximal effect; nearly all actives have a fitted effect of over 50% in size
# Outline: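 20 nM human CYP3A4 with 25 uM Luciferin-PPXE (at KM) in 200 mM KPO4, preincubated 10 min with compound; NADPH regeneration started a 60 min RT reaction. Luciferin detected by luminescence, normalized to 57 uM ketoconazole as full inhibition.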
# 3',5'-cyclic-AMP phosphodiesterase 4B (Homo sapiens), sequence (Q07343 whole entry, looked up): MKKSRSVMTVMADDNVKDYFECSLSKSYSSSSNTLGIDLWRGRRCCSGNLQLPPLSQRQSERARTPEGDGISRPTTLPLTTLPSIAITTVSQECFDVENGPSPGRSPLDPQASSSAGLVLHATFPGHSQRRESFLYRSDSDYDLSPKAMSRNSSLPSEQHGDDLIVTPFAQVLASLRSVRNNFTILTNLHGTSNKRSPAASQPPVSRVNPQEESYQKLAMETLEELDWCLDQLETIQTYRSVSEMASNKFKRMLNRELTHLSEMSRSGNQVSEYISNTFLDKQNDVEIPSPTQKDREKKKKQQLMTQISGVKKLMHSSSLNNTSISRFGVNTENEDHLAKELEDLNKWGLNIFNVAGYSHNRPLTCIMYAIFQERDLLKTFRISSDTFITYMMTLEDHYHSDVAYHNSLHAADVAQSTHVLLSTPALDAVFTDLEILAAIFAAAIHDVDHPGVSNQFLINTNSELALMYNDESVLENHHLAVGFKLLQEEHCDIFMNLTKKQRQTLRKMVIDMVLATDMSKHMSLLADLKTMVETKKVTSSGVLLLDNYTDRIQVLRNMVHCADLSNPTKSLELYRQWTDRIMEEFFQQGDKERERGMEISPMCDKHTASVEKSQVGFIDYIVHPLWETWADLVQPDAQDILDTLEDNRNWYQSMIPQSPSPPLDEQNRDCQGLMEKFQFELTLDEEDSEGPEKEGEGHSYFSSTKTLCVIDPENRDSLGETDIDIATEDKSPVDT
# Lysosomal acid glucosylceramidase (Homo sapiens), sequence (P04062 whole entry, looked up): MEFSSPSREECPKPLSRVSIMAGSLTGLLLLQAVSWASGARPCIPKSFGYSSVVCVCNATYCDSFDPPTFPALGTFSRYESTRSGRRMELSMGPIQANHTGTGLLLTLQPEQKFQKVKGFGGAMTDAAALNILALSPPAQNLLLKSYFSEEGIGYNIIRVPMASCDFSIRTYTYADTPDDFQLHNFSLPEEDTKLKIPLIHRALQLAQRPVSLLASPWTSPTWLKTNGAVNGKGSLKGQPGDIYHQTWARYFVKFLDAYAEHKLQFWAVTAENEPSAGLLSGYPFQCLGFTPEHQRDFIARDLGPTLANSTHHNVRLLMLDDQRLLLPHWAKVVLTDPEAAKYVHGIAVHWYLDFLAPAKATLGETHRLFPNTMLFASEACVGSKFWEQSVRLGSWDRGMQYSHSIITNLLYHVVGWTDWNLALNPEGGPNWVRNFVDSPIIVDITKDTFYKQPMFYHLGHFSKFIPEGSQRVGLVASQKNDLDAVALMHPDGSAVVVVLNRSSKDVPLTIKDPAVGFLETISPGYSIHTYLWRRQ
# Glucocorticoid receptor (Homo sapiens), sequence (P04150 whole entry, looked up, the tested form may be a part): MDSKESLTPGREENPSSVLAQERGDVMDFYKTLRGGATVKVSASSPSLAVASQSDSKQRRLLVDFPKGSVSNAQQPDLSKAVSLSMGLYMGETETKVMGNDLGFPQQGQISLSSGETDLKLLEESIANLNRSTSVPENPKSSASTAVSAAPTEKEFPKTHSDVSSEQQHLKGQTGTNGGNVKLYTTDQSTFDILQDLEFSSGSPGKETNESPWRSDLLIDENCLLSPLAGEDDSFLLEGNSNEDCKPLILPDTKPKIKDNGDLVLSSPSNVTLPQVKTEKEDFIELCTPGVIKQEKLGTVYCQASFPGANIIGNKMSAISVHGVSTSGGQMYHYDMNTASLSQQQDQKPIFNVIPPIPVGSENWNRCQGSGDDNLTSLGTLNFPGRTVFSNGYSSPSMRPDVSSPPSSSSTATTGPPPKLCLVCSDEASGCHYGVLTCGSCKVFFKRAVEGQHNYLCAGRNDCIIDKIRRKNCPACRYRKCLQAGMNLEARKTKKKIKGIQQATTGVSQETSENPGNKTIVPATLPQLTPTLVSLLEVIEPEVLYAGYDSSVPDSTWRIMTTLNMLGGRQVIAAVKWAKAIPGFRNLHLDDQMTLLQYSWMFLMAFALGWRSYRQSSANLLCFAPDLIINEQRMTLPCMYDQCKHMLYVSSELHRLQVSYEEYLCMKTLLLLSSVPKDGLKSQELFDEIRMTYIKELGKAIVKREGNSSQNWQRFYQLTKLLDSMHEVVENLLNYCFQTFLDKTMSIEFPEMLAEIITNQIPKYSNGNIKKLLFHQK
# Dual specificity protein kinase CLK4 (Homo sapiens), sequence (Q9HAZ1 whole entry, looked up): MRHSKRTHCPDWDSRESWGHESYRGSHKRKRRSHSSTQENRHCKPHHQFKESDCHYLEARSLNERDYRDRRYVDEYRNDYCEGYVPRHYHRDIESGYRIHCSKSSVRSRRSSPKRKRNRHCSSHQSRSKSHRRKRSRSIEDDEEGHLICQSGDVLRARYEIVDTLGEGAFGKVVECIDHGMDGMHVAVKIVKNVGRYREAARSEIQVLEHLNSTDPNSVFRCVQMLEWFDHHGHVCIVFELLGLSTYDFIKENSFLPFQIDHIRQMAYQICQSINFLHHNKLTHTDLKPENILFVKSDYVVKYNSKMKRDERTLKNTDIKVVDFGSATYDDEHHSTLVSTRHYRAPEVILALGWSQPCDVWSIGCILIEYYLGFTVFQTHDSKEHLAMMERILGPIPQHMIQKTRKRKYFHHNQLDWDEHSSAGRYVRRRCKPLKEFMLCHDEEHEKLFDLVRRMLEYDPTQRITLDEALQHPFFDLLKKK
# Cytochrome P450 3A4 (Homo sapiens), sequence (P08684 whole entry, looked up): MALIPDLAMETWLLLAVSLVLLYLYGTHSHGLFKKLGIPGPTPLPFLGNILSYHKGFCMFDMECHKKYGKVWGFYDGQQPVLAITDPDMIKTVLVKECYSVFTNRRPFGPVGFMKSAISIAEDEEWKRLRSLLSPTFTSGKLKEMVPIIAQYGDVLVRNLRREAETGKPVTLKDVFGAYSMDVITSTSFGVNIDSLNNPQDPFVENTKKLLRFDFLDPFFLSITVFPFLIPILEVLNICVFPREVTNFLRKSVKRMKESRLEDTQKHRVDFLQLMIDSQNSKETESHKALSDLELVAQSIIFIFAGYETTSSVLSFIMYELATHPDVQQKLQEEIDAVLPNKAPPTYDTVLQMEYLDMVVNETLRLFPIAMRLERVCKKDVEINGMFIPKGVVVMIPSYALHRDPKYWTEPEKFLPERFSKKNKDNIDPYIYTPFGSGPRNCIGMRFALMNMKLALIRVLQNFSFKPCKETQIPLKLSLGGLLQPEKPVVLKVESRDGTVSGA
# Ubiquitin carboxyl-terminal hydrolase 1 (Homo sapiens), sequence (O94782 whole entry, looked up): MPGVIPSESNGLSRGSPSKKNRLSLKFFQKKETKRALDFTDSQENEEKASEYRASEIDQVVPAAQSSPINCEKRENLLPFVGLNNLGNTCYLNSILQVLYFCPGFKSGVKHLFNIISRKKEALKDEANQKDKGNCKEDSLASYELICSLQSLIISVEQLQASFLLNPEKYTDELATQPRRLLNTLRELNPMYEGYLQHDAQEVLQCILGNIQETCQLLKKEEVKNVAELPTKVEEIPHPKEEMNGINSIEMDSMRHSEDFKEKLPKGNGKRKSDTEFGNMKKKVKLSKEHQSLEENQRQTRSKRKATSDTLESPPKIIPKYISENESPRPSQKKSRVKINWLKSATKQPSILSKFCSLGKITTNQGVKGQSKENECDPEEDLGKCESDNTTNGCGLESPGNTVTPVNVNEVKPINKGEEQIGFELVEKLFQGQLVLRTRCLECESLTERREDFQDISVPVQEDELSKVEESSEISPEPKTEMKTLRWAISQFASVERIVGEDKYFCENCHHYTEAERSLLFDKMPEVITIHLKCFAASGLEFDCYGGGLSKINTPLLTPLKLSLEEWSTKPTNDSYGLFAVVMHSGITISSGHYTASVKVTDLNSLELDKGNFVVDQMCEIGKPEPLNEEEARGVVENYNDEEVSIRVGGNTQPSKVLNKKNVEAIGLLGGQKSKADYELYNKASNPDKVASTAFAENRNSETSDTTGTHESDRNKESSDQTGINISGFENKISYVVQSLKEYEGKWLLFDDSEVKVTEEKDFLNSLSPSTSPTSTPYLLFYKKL
# Cytochrome P450 1A2 (Homo sapiens), sequence (P05177 whole entry, looked up): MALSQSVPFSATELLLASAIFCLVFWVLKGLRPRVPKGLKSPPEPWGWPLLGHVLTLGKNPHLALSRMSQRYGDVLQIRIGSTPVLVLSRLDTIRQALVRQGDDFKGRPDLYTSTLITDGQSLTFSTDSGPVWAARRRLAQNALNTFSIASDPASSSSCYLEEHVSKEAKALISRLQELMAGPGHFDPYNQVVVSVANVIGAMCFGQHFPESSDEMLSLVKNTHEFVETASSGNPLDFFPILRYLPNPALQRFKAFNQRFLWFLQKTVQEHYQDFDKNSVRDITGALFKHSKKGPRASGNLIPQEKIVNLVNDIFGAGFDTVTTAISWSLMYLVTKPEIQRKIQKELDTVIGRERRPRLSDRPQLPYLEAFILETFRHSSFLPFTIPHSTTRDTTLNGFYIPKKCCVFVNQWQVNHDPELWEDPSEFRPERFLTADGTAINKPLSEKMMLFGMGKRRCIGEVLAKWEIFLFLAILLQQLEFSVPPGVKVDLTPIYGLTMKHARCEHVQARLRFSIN
# Cytochrome P450 2C19 (Homo sapiens), sequence (P33261 whole entry, looked up): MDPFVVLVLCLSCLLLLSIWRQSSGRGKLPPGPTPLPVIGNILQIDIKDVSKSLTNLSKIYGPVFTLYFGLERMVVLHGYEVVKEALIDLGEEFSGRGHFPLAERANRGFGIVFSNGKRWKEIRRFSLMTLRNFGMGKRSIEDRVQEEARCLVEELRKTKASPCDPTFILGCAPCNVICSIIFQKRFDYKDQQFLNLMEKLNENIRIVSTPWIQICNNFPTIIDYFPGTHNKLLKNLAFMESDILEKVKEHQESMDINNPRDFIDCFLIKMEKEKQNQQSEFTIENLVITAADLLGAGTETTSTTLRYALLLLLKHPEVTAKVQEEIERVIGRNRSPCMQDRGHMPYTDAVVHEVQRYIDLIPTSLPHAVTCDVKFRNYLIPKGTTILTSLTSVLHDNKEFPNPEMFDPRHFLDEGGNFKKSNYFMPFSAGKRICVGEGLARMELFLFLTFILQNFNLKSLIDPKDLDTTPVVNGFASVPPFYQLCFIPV
SMILES,Potency [1],"activity change, negative = inhibition [2] [%]",Potency [3],"activity change, negative = inhibition [4] [%]","activity, negative = inhibition [5] [%]",Potency [6] [µM],Potency [7] [µM],Potency [8],Potency [9],Potency [10],Potency [11],Potency [12],outcome [13],Potency [14],Potency [15],Potency [16],"activity change, negative = inhibition [17]",activation [18] [%],Potency [19]
N#Cc1ccccc1-c1ccc2ncnc(NCCN3CCOCC3)c2c1,> 11.4 µM,1.67,10 µM (active),-6.3,0.199,> 46,> 46,inactive,inactive,inactive,inactive,inactive,inactive,–,–,–,–,–,–
COc1ccc2[nH]cc(CCNc3ccnc(-c4ccc5c(c4)OCO5)n3)c2c1,7.76 µM (active),-11.1,0.631 µM (active),-4.51,-13.4,> 46,> 46,inactive,inactive,inactive,inactive,inactive,inactive,7.94 µM (active),0.631 µM (active),–,–,–,–
COCCn1c(=O)c(-c2ccccc2)nc2cncnc21,> 11.4 µM,-9.61,0.794 µM (active),-5.89,-10.2,> 9.22,> 46,inactive,inactive,–,–,inactive,inactive,–,–,inactive,–,–,–
CCNc1ncc2nc(-c3cccc(C#N)c3)c(=O)n(Cc3cccc(OC)c3)c2n1,–,-6.16,–,-14.9,-8.97,> 9.22,> 46,inactive,inactive,–,inactive,inactive,inactive,–,–,inactive,–,–,–
CN(C)c1nc(-c2ccccc2C(F)(F)F)nc2ccccc12,> 11.4 µM,–,0.251 µM (active),0.537,7.02,> 46,> 46,inactive,inactive,–,inactive,inactive,inactive,–,–,–,37.2% [at 2.29 µM],–,–
c1cncc(CNc2cc(-c3ccoc3)ncn2)c1,> 11.4 µM,0.0422,3.16 µM (active),-10.4,11.8,–,> 46,inactive,inactive,inactive,inactive,inactive,inactive,–,–,–,–,0.531,–
CS(=O)(=O)Nc1cccc(-c2cc(NCc3ccccc3)ncn2)c1,> 11.4 µM,-7.54,12.6 µM (active),8.48,-7.25,–,> 46,inactive,inactive,inactive,inactive,inactive,inactive,–,–,–,–,–,–
CN(Cc1ccco1)c1cc(-c2cccnc2)ncn1,> 11.4 µM,11.4,0.316 µM (active),-0.973,–,> 46,> 46,inactive,inactive,inactive,inactive,inactive,inactive,–,–,–,–,–,3.16 µM (active)
c1ccc(CNc2ccnc(-c3cccnc3)n2)cc1,> 11.4 µM,-10.3,0.251 µM (active),7.79,–,> 46,> 46,inactive,–,inactive,inactive,inactive,inactive,1.26 µM (active),2.51 µM (active),–,–,–,0.631 µM (active)
COc1ccc(CNc2ccnc(-c3cccnc3)n2)c(OC)c1,> 11.4 µM,-5.2,0.316 µM (active),-0.132,-2.65,> 46,> 46,–,inactive,inactive,inactive,inactive,inactive,–,2 µM (active),–,–,–,0.631 µM (active)

# Reference: PubChem BioAssay (NCATS)
